# Measured values: PubChem BioAssay (NCATS)
# Results filed as inconclusive are left out. A call without a number means that no potency is given here. Values without a mark were called inactive. The source made the active and inactive calls. The call rests on the fitted dose curve; in most records, active means well fitted curve in the direction sought with a large enough effect; inconclusive means small, poorly fitted or top-dose-only effect, or another doubt; inactive means no such curve, though single readings can be large; an effect the other way counts as inactive or inconclusive.
# Target: Cellular tumor antigen p53 (Homo sapiens) (UniProt P04637)
# Assay: Primary qHTS for small molecule compounds that upregulate eGFP-tagged delta133p53alpha (in N-terminal) cells. (AID 2060322); further: nearly all actives have a fitted effect of over 75% in size
# Conditions: NCI-H358 eGFP-delta133p53alpha fluorescence, 24 h; activation: active compounds read high
# Summary of the method: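 NCI-H358 cells pre-induced 24 h with 10 ng/ml doxycycline to express N-terminal eGFP-delta133p53alpha, then dosed 24 h at 37C without doxycycline; fixed, Hoechst-stained, GFP intensity by laser scanning cytometry, normalized to DMSO (0%) and 57.5 uM 5-azacytidine (100%).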
# Sequence of Cellular tumor antigen p53 (Homo sapiens) (P04637 whole entry, looked up): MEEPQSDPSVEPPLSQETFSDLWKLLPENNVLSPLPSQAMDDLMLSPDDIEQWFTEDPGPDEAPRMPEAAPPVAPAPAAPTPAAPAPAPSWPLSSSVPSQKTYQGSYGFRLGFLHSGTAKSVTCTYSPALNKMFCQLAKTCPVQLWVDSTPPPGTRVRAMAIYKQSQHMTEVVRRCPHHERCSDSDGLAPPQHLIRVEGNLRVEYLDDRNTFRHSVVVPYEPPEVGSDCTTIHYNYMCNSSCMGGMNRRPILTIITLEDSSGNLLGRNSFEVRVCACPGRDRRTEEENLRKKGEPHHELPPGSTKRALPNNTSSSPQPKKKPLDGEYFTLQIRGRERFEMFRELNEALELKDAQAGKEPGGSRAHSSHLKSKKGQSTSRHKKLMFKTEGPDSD
row,Structure (SMILES),activation [%]
1,C=C1C(=O)O[C@@H]2C=C(COC(C)=O)CC/C=C(\CO)CC[C@@H]12,3.82
2,COc1ccc2nc(S(=O)(=O)Cc3ncc(C)c(OC)c3C)[nH]c2c1,6.33
3,COc1ccc(CCO[C@@H]2O[C@H](CO[C@@H]3OC[C@H](O)[C@H](O)[C@H]3O)[C@@H](O)[C@H](O)[C@H]2O)cc1,-20.6
4,C/C=C1\[C@H](O[C@@H]2O[C@H](CO)[C@@H](O)[C@H](O)[C@H]2O)OC=C(C(=O)O)[C@H]1CC(=O)OCCc1ccc(O)cc1,0.763
5,CC(C)CC[C@@H](O)[C@](C)(O)[C@H]1CC[C@@]2(O)C3=CC(=O)[C@@H]4C[C@@H](O)[C@@H](O)C[C@]4(C)[C@H]3CC[C@]12C,-7
6,CC(=O)c1[nH]cc(CCC(=O)O)c1CC(=O)O,-15.3
7,CC1CCC2(NC1)OC1CC3C4CC=C5CC(O[C@@H]6O[C@H](CO)[C@@H](O[C@@H]7O[C@@H](C)[C@H](O)[C@@H](O)[C@H]7O)[C@H](O)[C@H]6O[C@@H]6O[C@@H](C)[C@H](O)[C@@H](O)[C@H]6O)CCC5(C)C4CCC3(C)C1C2C (stereo partly drawn),16.8
8,COc1cccc2c1CCC[C@H]2CN(C)CCc1ccc2ccoc2c1,-3.57
9,C=C1CC23CC1CCC2C12OC(=O)C(C)(C(O)C(O)C1O)C2C3C(=O)O (stereo not drawn),2.68
10,O=C(O)CC1CC(c2ccccc2)=NO1 (stereo not drawn),16.3
11,CC1=C2C(=O)C=C(CO[C@@H]3O[C@H](CO)[C@@H](O)[C@H](O)[C@H]3O)[C@@H]2[C@H]2OC(=O)[C@H](C)[C@@H]2[C@@H](O)C1,-7.63
12,COCCCNC(=O)c1ccc(Cn2c(=O)c3ccccc3n(Cc3ccc(C(C)C)cc3)c2=O)cc1,7
13,CCC(C)C(=O)O[C@H]1C[C@](C)(O)[C@]23OC(C)(C)[C@H](C[C@H](OC(=O)c4ccccc4)[C@]2(COC(C)=O)[C@H]1OC(=O)C(C)CC)[C@H]3OC(C)=O (stereo partly drawn),11.5

# Target: Aldehyde dehydrogenase, mitochondrial (Homo sapiens) (UniProt P05091)
# Assay: qHTS for Inhibitors of the Aldehyde Dehydrogenase Family (ALDH2) Primary screen (AID 2061308); further: nearly all actives have a fitted effect of over 55% in size
# Conditions: ALDH2 enzyme inhibition qHTS, 1536-well; series mostly up to 56 µM
Structure (SMILES),Potency,"activity change, negative = inhibition"
Cc1c(C(=O)NCCCO)cnn1-c1nc(-c2cccc(C(F)(F)F)c2)cs1,inactive,
C[C@@H]1CCC2C(C)(C)[C@H](O)CC[C@]2(C)[C@@]12Cc1c(O)cc3c(c1O2)CN(CCO)C3=O (stereo partly drawn),inactive,
CC1=CC(=O)[C@]2(O[C@@H]3O[C@@H](C)[C@H](O)[C@@H](O)[C@H]3O)C=CO[C@@H](O[C@@H]3O[C@H](CO)[C@@H](O)[C@H](O)[C@H]3O)[C@H]12,inactive,
CC(CCO)CCC1C2(C)CCCC(C)(C)C2CC[C@@]1(C)O (stereo partly drawn),inactive,
CC(O)/C=C/C1(O)C(C)C(O[C@@H]2O[C@H](CO)[C@@H](O)[C@H](O)[C@H]2O)C(O)CC1(C)C (stereo partly drawn),inactive,
CC1=C(C(=O)OCc2ccccc2)C(c2ccc(-c3ccccc3)cc2)NC(=O)N1CCCCCC(=O)O (stereo not drawn),inactive,
O=C(NC[C@H]1CN(c2ccc(N3CCOCC3=O)cc2)C(=O)O1)c1ccc(Cl)s1,inactive,
C=C(C)[C@@H]1CC[C@]2(CO)CC[C@]3(C)[C@H](CC[C@@H]4[C@@]5(C)CC[C@H](O)C(C)(C)[C@@H]5CC[C@]43C)[C@@H]12,inactive,
O=C(Nc1ccc(Cl)cc1)C1CCCN(C(=O)c2cccc(-c3ccco3)c2)C1 (stereo not drawn),inactive,
C[C@H]1[C@H](C)CC[C@]2(C(=O)O)CC[C@]3(C)C(=CCC4[C@@]5(C)C[C@@H](O)[C@H](O)C(C)(C)C5CC[C@]43C)[C@H]12 (stereo partly drawn),inactive,
Cc1cc(O)c(C(C)C)cc1O[C@@H]1O[C@H](CO)[C@@H](O)[C@H](O)[C@H]1O,inactive,
Nc1c(S(=O)(=O)c2ccccc2)c2nc3ccccc3nc2n1-c1ccc(F)cc1,inactive,
C=C1C(O)CC2C(C(=O)O)=COC(O[C@@H]3O[C@H](COC(=O)/C=C/c4ccc(O)cc4)[C@@H](O)[C@H](O)[C@H]3O)C12 (stereo partly drawn),inactive,
C[C@]1(OC(=O)/C=C/c2ccc(O)cc2)C[C@@H](O)[C@]2(O)C=CO[C@@H](O[C@@H]3O[C@H](CO)[C@@H](O)[C@H](O)[C@H]3O)C12 (stereo partly drawn),inactive,
C[C@H]1CC[C@@H]2N(C1)C[C@@H]1[C@H]([C@@H](O)[C@H](O)[C@]3(O)[C@H]1C[C@@]14OC5(O)[C@@H](C[C@@H](O)[C@@H]31)[C@]4(C)CC[C@@H]5O)[C@]2(C)O,inactive,
C/C=C/C=C/C(=O)O[C@@H]1C=C2COC(=O)[C@]2(O)[C@@]2(C)CCCC(C)(C)[C@H]12,inactive,
C[C@@H]1C(=O)OC[C@H]2C(C(=O)O)=C[C@@H]3CC(C)(C)C[C@]312,inactive,
CCC(C)/C=C(C)/C=C/C1=CC2=CC(=O)C3(C)OC(C)(O)C(C(=O)OC)C3C2=CO1 (stereo not drawn),inactive,
CC(C)CC(=O)NCCn1cc(C(=O)O)c(=O)cc1C(O)c1ccccc1 (stereo not drawn),inactive,
CCOc1ccc(S(=O)(=O)n2c(C)nc3ccccc32)cc1,inactive,

Structure (SMILES),Potency,"activity change, negative = inhibition"
CC1(C)CCC2(C(=O)OC3OC(COC4OC(CO)C(O)C(O)C4O)C(O)C(O)C3O)CCC3(C)C(=CCC4C5(C)CCC(OC6OCC(O)C(O)C6O)C(C)(C)C5CCC43C)C2C1O (stereo not drawn),inactive,
C=C1C2=CC(O)C(C)C1(C)CC/C(C)=C/CCC1(C)OC1C2=O (stereo not drawn),inactive,
CC1CCC2(C)C(CC(O)C(O)C23CO3)C1(C)CCC1=CC(=O)OC1O (stereo not drawn),inactive,
C[C@@H]1O[C@@H](O[C@H]2[C@H](OC(=O)[C@]34CCC(C)(C)C[C@H]3C3=CCC5[C@@]6(C)C[C@H](O)[C@H](O[C@@H]7O[C@H](CO)[C@@H](O)[C@H](O)[C@H]7O)[C@@](C)(CO)C6[C@H](O)C[C@@]5(C)[C@]3(C)CC4)OC[C@H](O)[C@@H]2O)[C@H](O)[C@H](O)[C@H]1O[C@@H]1OC[C@@H](O)[C@H](O[C@@H]2OC[C@](O)(CO)[C@H]2O)[C@H]1O (stereo partly drawn),,8.31% [at 11.2 µM]
OCC1=CC[C@@H]2C=CO[C@@H](O[C@@H]3O[C@H](CO)[C@@H](O)[C@H](O)[C@H]3O)[C@H]12,inactive,
COc1ccc(/C=C/C(N)=O)cc1OC,inactive,
C#CCCCn1cc(-c2cccc3c2N[C@H](C)CC(=O)N3)cn1,inactive,
C=C1C(=O)O[C@@H]2C=C(COC(C)=O)CC/C=C(\CO)CC[C@@H]12,inactive,
COc1ccc2nc(S(=O)(=O)Cc3ncc(C)c(OC)c3C)[nH]c2c1,inactive,
COc1ccc(CCO[C@@H]2O[C@H](CO[C@@H]3OC[C@H](O)[C@H](O)[C@H]3O)[C@@H](O)[C@H](O)[C@H]2O)cc1,inactive,
C/C=C1\[C@H](O[C@@H]2O[C@H](CO)[C@@H](O)[C@H](O)[C@H]2O)OC=C(C(=O)O)[C@H]1CC(=O)OCCc1ccc(O)cc1,inactive,
CC(C)CC[C@@H](O)[C@](C)(O)[C@H]1CC[C@@]2(O)C3=CC(=O)[C@@H]4C[C@@H](O)[C@@H](O)C[C@]4(C)[C@H]3CC[C@]12C,inactive,
CC(=O)c1[nH]cc(CCC(=O)O)c1CC(=O)O,inactive,
CC1CCC2(NC1)OC1CC3C4CC=C5CC(O[C@@H]6O[C@H](CO)[C@@H](O[C@@H]7O[C@@H](C)[C@H](O)[C@@H](O)[C@H]7O)[C@H](O)[C@H]6O[C@@H]6O[C@@H](C)[C@H](O)[C@@H](O)[C@H]6O)CCC5(C)C4CCC3(C)C1C2C (stereo partly drawn),inactive,
COc1cccc2c1CCC[C@H]2CN(C)CCc1ccc2ccoc2c1,inactive,
C=C1CC23CC1CCC2C12OC(=O)C(C)(C(O)C(O)C1O)C2C3C(=O)O (stereo not drawn),inactive,
O=C(O)CC1CC(c2ccccc2)=NO1 (stereo not drawn),inactive,
CC1=C2C(=O)C=C(CO[C@@H]3O[C@H](CO)[C@@H](O)[C@H](O)[C@H]3O)[C@@H]2[C@H]2OC(=O)[C@H](C)[C@@H]2[C@@H](O)C1,inactive,
COCCCNC(=O)c1ccc(Cn2c(=O)c3ccccc3n(Cc3ccc(C(C)C)cc3)c2=O)cc1,inactive,
CCC(C)C(=O)O[C@H]1C[C@](C)(O)[C@]23OC(C)(C)[C@H](C[C@H](OC(=O)c4ccccc4)[C@]2(COC(C)=O)[C@H]1OC(=O)C(C)CC)[C@H]3OC(C)=O (stereo partly drawn),inactive,
